Results taken from PubChem BioAssay AID1508622 (National Center for Advancing Translational Sciences (NCATS), 2021).
Activity calls are given as the source filed them. Entries that show only a call come without a potency. Calls follow the shape of the dose curve; as a rule, active = well fitted activation curve with a large enough effect; inconclusive = small, poorly fitted or top-dose-only effect; inactive = no such curve, though single readings can be large or run the other way.

Test: Confirmatory qHTS for Identification of Small Molecule Activators of Huntingtin-Antisense Promoter Activity
Outline: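 2,500 luciferase reporter HEK293 cells/well; 24 h culture; cpds up to 57.5 uM final, PTC124 50 uM ctrl; 24 h, 37C; Dual-Glo FLuc reagent, 10 min RT; lum. Norm.: vehicle 0%, zero RLU -100%.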
Potency is read from the fitted curve at half-maximal effect.

Row | Compound | Potency
1 | Cc1ccc(Cl)cc1-n1ncc2c(NCCCc3ccccc3)ncnc21 | inactive
2 | CSc1ccc(CCNC(=O)C2CCCN(S(=O)(=O)N(C)c3ccc(F)cc3)C2)cc1 (stereo not given) | inactive
3 | Cc1ccc(C(=O)Nc2nc(-c3nnn(-c4cccc(Cl)c4C)c3C)ns2)cc1C | inactive
4 | Cc1cccc(N2CCN(C(=O)c3ccc4c(c3)CCN4S(=O)(=O)c3ccccc3)CC2)c1C | inactive
5 | O=C(Nc1ccc(F)cc1)C1CCN(S(=O)(=O)c2ccc3c(c2)CCCN3C(=O)C2CCC2)CC1 | inactive
6 | Cc1cccc(N2CCN(C(=O)C3CCN(S(=O)(=O)c4c(C)noc4C)CC3)CC2)c1C | inactive
7 | CCOc1ccc(CNC(=O)c2ccc(Sc3ccc(Cl)cc3)c(NC(C)=O)c2)cc1OC | inactive
8 | Cc1cccc(N2CCN(C(=O)c3ccc4c(c3)N(Cc3cccc(Cl)c3)C(=O)c3ccccc3S4=O)CC2C)c1 (stereo not given) | inactive
9 | CCS(=O)(=O)N1CC(CC#N)(n2cc(-c3ncnc4[nH]ccc34)cn2)C1 | 30.1 µM (active)
10 | COc1cc(NS(=O)(=O)c2ccc3c(c2)CCCN3C(C)=O)cc(OC)c1OC | inactive
11 | COc1ccc(-c2noc(Cn3c(=O)c4ccccc4n(CC(=O)Nc4cccc(C(F)(F)F)c4)c3=O)n2)cc1 | inactive
12 | Cc1cccc(Nc2nc(Nc3cccc(C)c3)nc(N3CCOCC3)n2)c1 | inactive
13 | O=S(=O)(NCC(c1ccco1)N1CCN(c2ccc(F)cc2)CC1)c1cc(F)ccc1F (stereo not given) | inactive
14 | CCOc1ccc(CCNC(=O)c2cccc(-n3c(C)nc4cccnc43)c2)cc1 | inactive
15 | O=C(NCc1ccccc1)C(=O)NCC(c1ccco1)S(=O)(=O)c1ccc(Cl)cc1 (stereo not given) | inactive
